Compound activity (PubChem)
Hits are enriched below; roughly 1.2% of the tested compounds scored in any of these assays.
TSG101-PTAP inh: blocks PTAP/TSG101 interaction to inhibit HIV-1 budding; Q99816; Fluorescence polarization, FITC-PTAP peptide / Tsg101 binding; 340,000 tested, under 10 active; Potency, µM (doses to about 115 µM), for inactives: top-dose activity change, negative = inhibition, actives largely listed as inhibitors; active = well fitted inhibition curve with a large enough effect in the main read-out, with a control signal flat, not every such curve was filed as active; inconclusive = small, poorly fitted or top-dose-only effect, or effect the other way, or a change in a side signal; inactive = no such curve, though single readings can be large or run the other way; note: potency is the fitted concentration of half-maximal effect; % of control where 0% means no effect
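Tsg101 binding domain (10 uM final) was mixed with compound and a FITC-labeled PTAP peptide (50 nM final) in HEPES pH 7.5 buffer with NaCl, Tween 20, EDTA and TCEP; fluorescence polarization was read after 20 min at r.t.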
Anesthetic bind: binds horse apoferritin like a general anesthetic; Potency, µM (series often up to 77.5 µM), inactives show at the highest dose activity change, negative = displacement, most hits filed as inhibitors; apoferritin/1-aminoanthracene competitive binding, fluorescence; 0.074% of 350,000 active; note: potency is the fitted concentration of half-maximal effect; % is set by controls: 0 for no effect and ±100 for the full control effect; nearly all actives have a fitted effect of over 20% in size
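Probe: 1-aminoanthracene (50% saturated, PBS). Protein: horse-spleen apoferritin, 10 uM. Incubation: 10 min, room temperature. Detection: 380 nm excitation, 535 nm emission. Analysis: normalized response, four-parameter Hill.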
TSHR antag: blocks TSH signaling through the human TSH receptor; P16473; TSHR-expressing cells, TSH-stimulated cAMP HTRF, 2 h; hits give low values; activity change, negative = inhibition, % at 11.5 µM; 0.2% of 330,000 active; AID 504810;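 active = activity change below a set negative limit, meaning inhibition stronger than a set level, cut at about -70% in these data; inconclusive = activity change between two set negative limits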; note: % is set by controls: 0 for no effect and ±100 for the full control effect
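Cell-based HTRF cAMP assay; TSHR cells + compound, TSH EC80 (4nM final), 2 h, 37 deg C. Lysis with anti-cAMP cryptate and cAMP-d2, 30 min RT, read 665/620 nm.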
ASM inhibitor: human S-ASM enzyme inhibition; P17405; placental ASM, HMU-PC fluorogenic substrate, 60 min; Potency, µM (highest dose often 57.5 µM), for the others: at the top dose activity change, negative = inhibition, most hits filed as inhibitors; 0.006% of 340,000 active; note: potency is the fitted concentration of half-maximal effect
Target sequence (P17405 47-631 limits assumed): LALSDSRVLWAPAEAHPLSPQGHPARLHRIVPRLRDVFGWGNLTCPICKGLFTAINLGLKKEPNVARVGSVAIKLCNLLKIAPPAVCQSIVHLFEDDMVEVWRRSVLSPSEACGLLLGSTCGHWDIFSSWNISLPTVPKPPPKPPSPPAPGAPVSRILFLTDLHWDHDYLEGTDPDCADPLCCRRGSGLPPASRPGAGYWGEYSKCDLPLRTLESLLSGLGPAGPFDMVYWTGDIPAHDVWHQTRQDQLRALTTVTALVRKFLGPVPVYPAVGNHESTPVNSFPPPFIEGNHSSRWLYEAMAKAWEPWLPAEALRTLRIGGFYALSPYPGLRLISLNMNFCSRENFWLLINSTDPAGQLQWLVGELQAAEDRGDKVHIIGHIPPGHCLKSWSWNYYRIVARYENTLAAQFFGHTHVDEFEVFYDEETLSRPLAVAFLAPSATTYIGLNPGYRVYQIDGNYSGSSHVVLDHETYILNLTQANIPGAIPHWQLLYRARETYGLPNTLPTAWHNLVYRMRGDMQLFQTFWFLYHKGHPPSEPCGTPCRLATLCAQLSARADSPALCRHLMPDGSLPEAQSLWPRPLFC
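Human placenta-derived ASM preincubated with compound 10 min at room temperature, then reacted with 9 uM (final) fluorogenic HMU-PC substrate for 60 min at 37 C. Stop solution raises pH to 10; fluorescence read at Ex 386/Em 447 nm.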
BRCA1 expr up: activators of BRCA1 expression | MCF7-BRCA1-FFLuc reporter, luminescence, 48 h; response scale: scaled: vehicle 0%, 10 µM genistein 100% | Potency, µM (top dose mostly 46.1 µM), inactives show at the top dose activation, usual class: activators | 1.1% of 380,000 active | AID 624202; note: potency is the fitted concentration of half-maximal effect; nearly all actives have a fitted effect of over 80% in size
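Cells: MCF7-BRCA1-FFLuc, 2000/well. Exposure: 48 h, 37 °C, 5% CO2. Read: luminescence, 15 min post-substrate. Controls: genistein 10 microM (maximal activation), DMSO (neutral).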
* hit, by the source's call; ? = inconclusive; . = not tested or not shown; [ ] = remark or other dose. Unless noted, calls come from the whole dose curve; as a rule, active = well fitted curve in the direction sought with a large enough effect; inconclusive = small, poorly fitted or top-dose-only effect, or another doubt; inactive = no such curve, though single readings can be large; an effect the other way counts as inactive or inconclusive.

SMILES	TSG101-PTAP inh	Anesthetic bind	TSHR antag	ASM inhibitor	BRCA1 expr up
CCCC[C@H](NC(C)=O)C(=O)N[C@H]1CC(=O)NCCCC[C@@H](C(N)=O)NC(=O)[C@H](Cc2c[nH]c3ccccc23)NC(=O)[C@H](CCCN=C(N)N)NC(=O)[C@@H](Cc2ccccc2)NC(=O)[C@H](Cc2cnc[nH]2)NC1=O	.	5%	.	.	.
COc1cc(OC)cc(-c2nnc3n2N=C(c2ccc(OC)cc2OC)CS3)c1	.	-21%	.	.	.
COc1ccc(-c2csc(Nc3ncccc3C)n2)cc1	-3%	11%	15	-3%	?
O=C(/C=C/c1c(F)cccc1Cl)N1CCOCC1	-7%	-7%	11	1%	10µM*
COc1cc(/C=C(\C#N)c2nc3ccccc3s2)cc([N+](=O)[O-])c1O	-12%	-12%	-71*	?	-45%
COc1ccc(-c2csc(/C(C#N)=C\c3ccc(O)c([N+](=O)[O-])c3)n2)cc1OC	-8%	-11%	-72*	-12%	0%
CCN(CC)c1cc(C)c(/C=C/c2ccnc3ccccc23)cc1C	.	.	.	.	-9%
COc1ccc(OC)c(Nc2ccc(Nc3cc(OC)ccc3OC)nn2)c1	-9%	-18%	-11	0%	-17%
COc1ccc(CCNc2ncnc3nc[nH]c23)cc1	.	.	.	.	51%
CC(C)COc1cccc(-c2cc(C(=O)Nc3ccon3)c3ccccc3n2)c1	-1%	-16%	-119*	-4%[11.5 µM]	-51%
CS(=O)(=O)N1CCN(Cc2cc3nc(-c4cccc5[nH]ncc45)nc(N4CCOCC4)c3s2)CC1	.	.	.	.	-70%[92.2 µM]
O=C(NCc1ccc(F)cc1)Nc1ccccc1	-2%	-12%	1	0%	10µM*
COc1ccc(CN(Cc2ccccc2)C(C)=O)cc1COc1ccc(NC(C)=O)cc1	.	.	.	.	0%
CCCCOc1ccc(/C=N/Nc2cc(N3CCOCC3)nc(C)n2)cc1	0%	?	-118*	-19%	6%
COc1ccc(CCNC(=O)COc2ccc3c(C)cc(=O)oc3c2)cc1	-8%	.	0	6%	1%
O=C(Nc1ccc(Br)cc1F)c1cnn2c1NC(=C1CC1)C=C2C(F)F	.	.	.	.	0%
CCCOC(=O)c1ccc(NC(=O)c2cnccn2)cc1	-8%	-11%	-10	-2%	10µM*
Cc1nnc(NC(=O)c2ccc3c(c2)OCO3)s1	-4%	-2%	5	5%	5.6µM*
Cc1ccc(S(=O)(=O)Nc2ccc(N=Nc3ccc(O)cc3)cc2)cc1	-5%	-22%	-75*	-10%	-20%
Cn1cc(-c2nc3ccccc3[nH]2)c2ccccc21	1%	-20%	-5	-2%	11µM*
O=C(Nc1nnc(S(=O)(=O)N2CCCC2)s1)c1ccccc1Cl	1%	-3%	-9	-3%	2%
Cc1nonc1OCCNc1ccc([N+](=O)[O-])cc1[N+](=O)[O-]	0%	-7%	6	-22%	-11%
N=c1oc2ccccc2cc1C(=O)NC1CCCCCC1	0%	-21%	-48	-1%	4.5µM*
COc1cc(N=Nc2ccc3ccccc3c2)ccc1O	-5%	?	9	?	5µM*
CC(C)C(=O)SCCCCCCC(=O)Nc1nc(-c2ccccc2)cs1	.	-11%	.	.	.
SMILES	TSG101-PTAP inh	Anesthetic bind	TSHR antag	ASM inhibitor	BRCA1 expr up
COc1ccc(Nc2ncnc3ccccc23)c(OC)c1	-4%	4%	-1	6%	5%
O=C(O)c1ccccc1CSc1nc2ccccc2o1	-6%	-10%	-7	6%	8.9µM*
Cc1ccc2c(c1)CCC2=O	.	.	.	.	0%
CCOc1cc(N2CCOCC2)c(OCC)cc1NC(=O)c1cccc(S(=O)(=O)N2CCOCC2)c1	2%	.	-88*	-4%	-12%
O=C(COC(=O)c1ccc2ncsc2c1)NC(=O)C1CCCCC1	.	.	.	.	21%
Cc1ccnc(Nc2nc(-c3ccc(O)cc3O)cs2)c1	-3%	-2%	3	-11%	7.9µM*
O=C(Nc1ccc(Oc2ccc(Cl)cc2)c(Cl)c1)c1cc(I)cc(I)c1O	0%	-6%	-94*	-2%	9%
Clc1ccccc1CSc1cc2c(nn1)-c1ccccc1CC2	0%	?	-3	-1%	4µM*
CCCc1cc2c(=O)c(-c3ccccn3)coc2cc1OC	1%	-11%	-10	13%	5.6µM*
Cc1nc2ccc(NC(=O)Cc3cccs3)cc2s1	-7%	-14%	-7	10%	3.5µM*
O=c1cc(-c2ccccc2F)[nH]c2cc3c(cc12)OCO3	.	.	-23	.	.
Clc1ccc(-c2noc(CN3CCN(c4ccccc4)CC3)n2)cc1	0%	0%	-16	-7%	3%
CCc1sc(-c2cc3cccc(OC)c3oc2=O)nc1-c1cc(C)ccc1C	.	.	.	.	13%
O=C(CSc1nnc(-c2cccs2)o1)c1cccs1	-8%	-16%	2	0%	92%
O=C(Nc1ccc(N2CCN(c3ncccc3C(F)(F)F)CC2)nc1)c1cccs1	4%	-18%	-38	-3%	-85%
Brc1ccc[n+](CCC2CCCCC2)c1	.	.	.	.	-16%
COc1ccc(NC(=O)c2ccco2)c([N+](=O)[O-])c1	-2%	6%	0	-2%	?
O=C(Nc1ccc(Cl)cc1)C1CCN(S(=O)(=O)c2ccc(Br)s2)CC1	.	-2%	.	.	.
Cc1ccc(-c2ccc(=O)n(CC(=O)N3CCN(c4cccc(C)c4)C(C)C3)n2)cc1 (stereo not given)	-16%	25µM*	5	-19%	-33%
CC(C)Cc1ccc(-c2ccc3nccn3c2)cc1	.	.	.	.	14µM*
Cc1ccc(NC(=S)NC(=O)c2ccc(Br)o2)c(C)c1	0%	-9%	18	-1%	4µM*
Cc1ccc(NC(=O)CCC(=O)c2cccs2)cc1F	-2%	-14%	8	4%	13µM*
O=S(=O)(c1cccs1)N1CCCc2cccc(O)c21	-6%	?	2	-2%	13µM*
COc1ccc(C(=O)CC(=O)c2ccccc2)cc1	0%	.	.	6%	7.9µM*
CC(/C=N/NC(=O)Cc1cccn1C)=C\c1ccccc1	-3%	-4%	-3	-3%	11µM*
O=C(CCNC(=O)c1ccccc1Cl)Nc1nc2ccccc2s1	-1%	-10%	5	0%	11µM*
c1coc(-c2ccc3ncnc(NCc4cccs4)c3c2)c1	.	.	-5	.	.
COc1ccc(C(=O)Cc2nnc(C)s2)cc1	-3%	-7%	17	2%	7.1µM*
C=CCN1C(=O)/C(=C/c2ccc(OC(C)=O)c(OCC)c2[N+](=O)[O-])SC1=S	-1%	?	-92*	-8%	-22%
CC1(C)CC(=O)c2sc(NC(=O)C(C)(C)C)nc2C1	-15%	-6%	9	16%	7.9µM*
